Entries with a potency or affinity are not part of this list. Calls of active or inactive are those of the source. The limit is not given here; nearly all actives have IC50 up to about 0.91 µM.
target: Calcium-dependent protein kinase 4 (Plasmodium falciparum (isolate 3D7)) (UniProt Q8IBS5); assay: PfCDPK4 kinase inhibitors, biochemical, TCAMS library (AID 1159588); settings: recombinant PfCDPK4, Kinase-Glo ATP depletion luminescence
Sequence (Q8IBS5 whole entry, looked up): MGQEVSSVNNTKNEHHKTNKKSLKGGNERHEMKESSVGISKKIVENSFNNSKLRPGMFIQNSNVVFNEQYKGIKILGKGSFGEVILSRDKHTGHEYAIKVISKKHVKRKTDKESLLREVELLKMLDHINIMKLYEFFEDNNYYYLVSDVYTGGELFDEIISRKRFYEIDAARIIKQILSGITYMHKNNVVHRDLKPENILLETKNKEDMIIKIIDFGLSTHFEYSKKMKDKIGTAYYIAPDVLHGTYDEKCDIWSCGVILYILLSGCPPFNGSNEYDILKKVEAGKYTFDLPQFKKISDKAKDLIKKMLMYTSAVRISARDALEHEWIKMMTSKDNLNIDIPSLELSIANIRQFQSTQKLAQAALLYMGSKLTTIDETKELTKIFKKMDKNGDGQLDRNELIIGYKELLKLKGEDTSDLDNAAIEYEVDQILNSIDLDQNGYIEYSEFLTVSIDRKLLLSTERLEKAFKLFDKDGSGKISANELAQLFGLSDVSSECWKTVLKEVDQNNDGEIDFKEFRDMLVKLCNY

outcome, inactive:
COC(=O)c1ccc(CCCNCC(O)c2cccc(C(F)(F)F)c2)cc1 (stereo not given), O=C(Nc1cc(C(F)(F)F)cc(C(F)(F)F)c1)Nc1cc(C(F)(F)F)cc(C(F)(F)F)c1, COc1ccc2ncc(F)c(CCN3CCC(NCc4cc(Br)c5c(c4)OCCO5)CC3)c2n1, O=C(Nc1ccc(F)cc1)c1nc2ccccc2nc1Cl, CCOC(=O)c1ccc(NC(=O)Nc2cccc(-c3cccc(-c4nc5ccccc5[nH]4)c3)c2)cc1, CCCCCCCCN1CCN(CCCCCCNc2c3ccccc3nc3ccccc23)CC1, CCC(C(=O)Nc1ccccc1)n1nc(-c2ccc(C)c(S(=O)(=O)N3CCCCC3)c2)ccc1=O (stereo not given), CC(C)(C)c1ccc(CNC(=O)c2ccc(CNC3CCC(N)CC3)s2)cc1 (stereo not given), COc1ccc2nccc(N3CCC(CCNCc4cc5c(cn4)OCCO5)CC3)c2c1, O=C(NC1CCC(N2CCC(c3nc4ccccc4s3)CC2)CC1)c1cc2ccccc2[nH]1 (stereo not given), COc1cc(NC(=O)c2cccs2)c(OC)cc1NC(=O)Nc1cccc(Cl)c1, CNC(=O)c1cc(S(=O)(=O)Nc2ccc(OC)cc2)cs1, CN(C)CCOc1ccc(N2CCN(CCCCNC(=O)c3ccc(NC(=O)c4ccc(Cl)cc4)cc3)CC2)cc1, C[C@@H]1CN(C(c2cccc(O)c2)c2cccc(C(=O)N(C)c3cccc(F)c3)c2)[C@@H](C)CN1C(c1cccc(O)c1)c1cccc(C(=O)N(C)c2cccc(F)c2)c1 (stereo not given in full), COc1ccc2nc(C)cc(NN=Cc3cccc(Cl)c3)c2c1, FC(F)(F)c1ccc2nc(-c3ccc(-c4ccc(CNCC5CCCO5)cc4)cc3)[nH]c2c1 (stereo not given), COc1ccc2c(NN=Cc3cccc([N+](=O)[O-])c3)ccnc2c1, CC(C)(C)c1ccc2nccc(Nc3cccc(O)c3)c2c1, COc1ccccc1-c1sccc1C(=O)NC1(c2cc(Cl)cc(Cl)c2)CCCC1, COc1ccc(-n2ccnc2)cc1CNC1CCN(CC2Cn3c(=O)ccc4ccc(F)c2c43)CC1 (stereo not given), COc1ccc(-c2nc(NC(=O)CSc3ccc([N+](=O)[O-])cc3)sc2C)cc1, Cc1cc(NN=Cc2ccc(F)cc2)c2cc(C(F)(F)F)ccc2n1, NC1=NC2(CCCCC2)N(OCC2CCCCC2)C(N)=N1, Cc1[nH]c(C)c(-c2ccc(OCc3cc(F)cc(F)c3)nc2)c(=O)c1Cl, O=C(Nc1cccc(CN2CCCN(CCc3ccccc3)CC2)c1)c1cc2ccccc2s1, O=C1NC(c2ccccc2)C2(CCN(CC(O)COc3cccc4ncccc34)CC2)O1 (stereo not given), O=C(Nc1cccc(CN2CCN(Cc3cccc(O)c3)CC2)c1)c1cc2ccccc2s1, O=S(=O)(Nc1ccc(-c2ccc(CN3CCCC3)cc2)cc1)c1cccc2cccnc12, CCCC(C)n1ccc2c3c(N)nc(N)nc3ccc21 (stereo not given), CC(CN(C)C)C(=O)Nc1cccc(-c2ccc(-c3nc4ccccc4[nH]3)cc2)c1 (stereo not given), O=C(NCCCCN1CCC(c2ccc(-c3ccco3)cc2)CC1)c1ccc(NC(=O)c2ccc(Cl)cc2)cc1, CCc1ccc(NC(=O)c2ccc(CN3CCCN(CCC(C)C)CC3)cc2)cc1, O=C(Nc1ccc(C(F)(F)F)cc1)Nc1cccc([N+](=O)[O-])c1, CC(C)(C)c1ccc(CN(C[C@@H](O)CNS(=O)(=O)c2cc(Cl)cc(Cl)c2)C(C)(C)C)cc1, CCCCCN1CCCC(CNS(=O)(=O)c2ccc(C(=O)Nc3ccc(C(F)(F)F)cc3)cc2)C1 (stereo not given), CC(C)(C)N1CCC(N(Cc2ccc(-c3ccc(C(F)(F)F)cc3)cc2)C(=O)Cn2c(CCc3cccc(F)c3F)cc(=O)c3cccnc32)CC1, CS(=O)(=O)NCCCNCc1ccc(-c2cccc(-c3nc4ccc(F)cc4[nH]3)c2)cc1, OC[C@H]1CCCN1CC#Cc1cc2c(Nc3ccc(OCc4cccc(F)c4)c(Cl)c3)ncnc2s1, Nc1ccc(-c2nc3ccc(-c4ccc5nc(-c6ccc(N)cc6)[nH]c5c4)cc3[nH]2)cc1, Cc1cccc2[nH]c(-c3ccc(-c4cccc(C(=O)NCCc5cn(C)cn5)c4)s3)nc12

Source: PubChem BioAssay
